Reference: ChEMBL document CHEMBL3433997, “St. Jude Leishmania screening dataset” (2016)

Tests used:
Format in all cases: functional
[1] = target: Solute carrier family 2, facilitated glucose transporter member 1 (Homo sapiens) (UniProt P11166); experiment: ST_JUDE_LEISH: Cytotoxicity at 2uM final concentration against transgenic Leishmania Mexicana promastigotes LmGLUT1 that are glucose transport deficient and complemented with the human glucose transporter GLUT1. Activity is measured by DNA content using SYBR green in vitro
Chain of Solute carrier family 2, facilitated glucose transporter member 1 (Homo sapiens) (P11166 whole entry): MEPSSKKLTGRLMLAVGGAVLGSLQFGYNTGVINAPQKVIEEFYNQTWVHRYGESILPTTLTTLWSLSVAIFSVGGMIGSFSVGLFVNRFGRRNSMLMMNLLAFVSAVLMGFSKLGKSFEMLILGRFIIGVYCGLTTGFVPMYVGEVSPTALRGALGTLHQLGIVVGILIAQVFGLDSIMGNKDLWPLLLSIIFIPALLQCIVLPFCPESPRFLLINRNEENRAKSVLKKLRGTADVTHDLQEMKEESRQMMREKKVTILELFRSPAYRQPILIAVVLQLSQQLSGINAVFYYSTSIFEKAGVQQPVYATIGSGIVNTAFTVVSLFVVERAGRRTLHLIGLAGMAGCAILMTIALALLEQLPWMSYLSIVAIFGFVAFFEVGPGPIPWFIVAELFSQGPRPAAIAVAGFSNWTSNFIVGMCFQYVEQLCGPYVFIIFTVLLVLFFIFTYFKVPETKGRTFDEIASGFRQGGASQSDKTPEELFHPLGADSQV

[2] = target: Hexose transporter 1 (Plasmodium falciparum) (UniProt O97467); experiment: ST_JUDE_LEISH: Cytotoxicity at 2uM final concentration against transgenic Leishmania Mexicana promastigotes LmPfHT that are glucose transport deficient and complemented with the Plasmodium falciparum hexose transporter. Activity is measured by DNA content using SYBR green in vitro
[3] = target: Glucose transporter (Leishmania mexicana) (UniProt O61059); experiment: ST_JUDE_LEISH: Cytotoxicity at 2uM final concentration against transgenic Leishmania Mexicana promastigotes LmGT2 that are glucose transport deficient and complemented with the L. Mexicana glucose transporter 2. Activity is measured by DNA content using SYBR green in vitro

Row | SMILES | inhibition [1] [%] | inhibition [2] [%] | inhibition [3] [%]
1 | N#Cc1nc2ccc(OCCN(Cc3ccccc3C(F)(F)F)c3ccc(C#N)c(C(F)(F)F)c3)cc2s1 | 9.32 | 6.39 | 8.4
2 | CC1(C)C(N(O)C(=O)Nc2ccc(Cl)c(Cl)c2)N(c2ccc(Cl)c(Cl)c2)C(=O)N1CCc1ccccc1 (stereo not drawn) | -0.14 | 0.2 | 0
3 | COc1ccc(Oc2ccc(Nc3ccnc4ccc(C(F)(F)F)cc34)cc2)cc1OC | 7.8 | 6.26 | 12.3
4 | COc1cccc(-c2cccc(CNC3CCN(CC4Cn5c(=O)ccc6ccc(F)c4c65)CC3)c2)c1 (stereo not drawn) | 6.16 | 2.1 | 1.71
5 | O=C(c1ccccc1F)N(Cc1ccc(Cl)cc1)c1ccccn1 | 6.82 | 7.84 | 9.29
6 | CCCN(CCC)C(=O)c1cc(C(=O)N[C@@H](Cc2ccccc2)[C@H](O)CNC2CC2)cc(N2CCCCS2(=O)=O)c1 | 2.88 | 2.88 | 1.62
7 | CCC[C@@H]([C@@H](Cc1ccc(C)s1)C(=O)N[C@@H](CNC(C)=O)C(=O)Nc1nccs1)N(O)C=O | 12 | 9.56 | 8.72
8 | N#Cc1ccc(CN2CCC(Oc3ccc(NC(=O)c4cccs4)cc3)CC2)cc1 | -0.02 | 1.99 | 4.28
9 | CN1CCN(c2ccnc3ccc(NC(=O)Cc4ccc(-c5ccncc5)c5ccccc45)cc23)CC1 | -3.69 | 0.37 | -0.2
10 | C[C@@H](N/C(=N\c1ccc(-c2ccccc2)cc1)Nc1ccc(C#N)cc1O)c1ccc(Br)cc1 | 2.33 | 2.45 | 2.66
11 | CCN(CC)CCCN(C(=O)Nc1cc(F)cc(F)c1)c1nc(-c2ccc(F)cc2)cs1 | 1.8 | -0.11 | 1.69
